Reference: PubChem BioAssay (NCI)
About 83,000 compounds went through this panel and 20% of them were active in at least one assay; those are over-represented in the sample as a whole.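 For each line, cells grew in 96-well plates with the test compound present at a single concentration for 48 hours.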 Unmarked numbers belong to inactive results. Calls of active or inactive are those of the source. The calls were made as follows: active = growth percent below 10; inactive = the rest.

Legend:
Test in all cases: NCI-60 one-dose screen, 48 h (100 = growth as untreated, 0 = no growth, -100 = all killed)
Conditions in all cases: 10 µM unless noted
[1] = test system: RPMI-8226 leukemia
[2] = test system: OVCAR-8 ovarian
[3] = test system: OVCAR-5 ovarian
[4] = test system: OVCAR-4 ovarian
[5] = test system: SK-OV-3 ovarian
[6] = test system: IGROV1 ovarian
[7] = test system: OVCAR-3 ovarian
[8] = test system: HS 578T breast
[9] = test system: NCI/ADR-RES ovarian
[10] = test system: T-47D breast
[11] = test system: BT-549 breast
[12] = test system: MDA-MB-435 melanoma
[13] = test system: SW-620 colon
[14] = test system: MCF7 breast
[15] = test system: HCT-116 colon
[16] = test system: HCC-2998 colon
[17] = test system: KM12 colon

Compound: COc1cc(/C=C/C(=O)/C=C/c2cc3ccc(Cl)cc3[nH]c2=O)ccc1O
- growth [1]: 4.64% (active)
- growth [2]: 6.97% (active)
- growth [3]: 103%
- growth [4]: 68%
- growth [5]: 105%
- growth [6]: 40.7%
- growth [7]: 42.4%
- growth [8]: 73.8%
- growth [9]: 41%
- growth [10]: 88.8%
- growth [11]: 97.5%
- growth [12]: 36%
- growth [13]: 29.7%
- growth [14]: 57.8%
- growth [15]: 2.1% (active)
- growth [16]: 86.3%
- growth [17]: 81.3%

Compound: O=C(Nc1nc(-c2ccccc2Cl)cs1)c1cc(-c2ccc(Br)cc2)nc2ccccc12
- growth [1]: 29%
- growth [2]: 43.1%
- growth [3]: 70.6%
- growth [4]: 46.6%
- growth [5]: 31.8%
- growth [6]: 61.4%
- growth [7]: 47%
- growth [8]: 79.6%
- growth [9]: 57.2%
- growth [10]: 9.58% (active)
- growth [11]: 70.9%
- growth [12]: 64.5%
- growth [13]: 57%
- growth [14]: 29.4%
- growth [15]: 43.6%
- growth [16]: 63.9%
- growth [17]: 59%

Compound: CCn1cc(C(=O)O)c(=O)c2cc(F)c(N3CCN(CC(=O)Nc4ccc(/C(C)=N/OC)cc4)CC3)cc21
- growth [1]: 105%
- growth [2]: 92.3%
- growth [3]: 101%
- growth [4]: 103%
- growth [5]: 85.1%
- growth [6]: 94.6%
- growth [7]: 97.6%
- growth [8]: 94.7%
- growth [9]: 97.8%
- growth [10]: 70.3%
- growth [11]: 92.5%
- growth [12]: 102%
- growth [13]: 110%
- growth [14]: 93.8%
- growth [15]: 104%
- growth [16]: 101%
- growth [17]: 94.5%

Compound: Cc1c(Cl)cccc1NC(=O)c1sc2nc3c(cc2c1N)CN(Cc1ccccc1)CC3
- growth [1]: 54.8%
- growth [2]: 64.2%
- growth [3]: 75.1%
- growth [4]: 62.4%
- growth [5]: 44.2%
- growth [6]: 52.2%
- growth [7]: 0.716% (active)
- growth [8]: 28.6%
- growth [9]: 41.4%
- growth [10]: 56.8%
- growth [11]: 61.9%
- growth [12]: -4.11% (active)
- growth [13]: 16.8%
- growth [14]: 16.1%
- growth [15]: 39.3%
- growth [16]: 82.9%
- growth [17]: 30.8%

Compound: CC(=O)Oc1c2c(nc3c1c1ccccc1n3Cc1ccccc1)-c1ccccc1C2
- growth [1]: 73.3%
- growth [2]: 88.4%
- growth [3]: 97%
- growth [4]: 83.9%
- growth [5]: 92%
- growth [6]: 81.1%
- growth [7]: 79%
- growth [8]: 94.4%
- growth [9]: 85.5%
- growth [10]: 56.7%
- growth [11]: 104%
- growth [12]: 98.2%
- growth [13]: 98.8%
- growth [14]: 51.1%
- growth [15]: 73.5%
- growth [16]: 87.9%
- growth [17]: 88.7%

Compound: CSc1nc(-c2cccs2)c2c(N)[nH]nc2n1
- growth [1]: 112%
- growth [2]: 102%
- growth [3]: 106%
- growth [4]: 108%
- growth [5]: 89.9%
- growth [6]: 111%
- growth [7]: 109%
- growth [8]: 106%
- growth [9]: 102%
- growth [10]: 90.3%
- growth [11]: 96.4%
- growth [12]: 117%
- growth [13]: 119%
- growth [14]: 94.3%
- growth [15]: 92.2%
- growth [16]: 107%
- growth [17]: 48.8%

Compound: CCOCc1nc2ccccc2c(=O)[nH]1
- growth [1]: 102%
- growth [2]: 103%
- growth [3]: 106%
- growth [4]: 113%
- growth [5]: 108%
- growth [6]: 96.6%
- growth [7]: 109%
- growth [8]: 93.8%
- growth [9]: 103%
- growth [10]: 105%
- growth [11]: 106%
- growth [12]: 103%
- growth [13]: 97.1%
- growth [14]: 94.9%
- growth [15]: 98%
- growth [16]: 105%
- growth [17]: 103%

Compound: COc1ccc2[nH]c(-c3ccccc3)c(C=C(C#N)C#N)c2c1
- growth [1]: -50.2% (active)
- growth [2]: 48.2%
- growth [3]: 65.7%
- growth [4]: 35%
- growth [5]: 51.2%
- growth [6]: 49.5%
- growth [7]: 7.4% (active)
- growth [8]: 40.9%
- growth [9]: -4.6% (active)
- growth [10]: 26.4%
- growth [11]: 4.38% (active)
- growth [12]: -55.1% (active)
- growth [13]: 25.1%
- growth [14]: 17.1%
- growth [15]: 23.5%
- growth [16]: 49.3%
- growth [17]: 18.6%

Compound: COc1cc2c(Nc3ccc(NC(=O)Nc4ccc(Cl)c(C(F)(F)F)c4)c(Cl)c3)ncnc2cc1OCCCN1CCN(C)CC1
- growth [1]: -39% (active)
- growth [2]: 13%
- growth [3]: 31%
- growth [4]: -9.14% (active)
- growth [5]: 20.4%
- growth [6]: -2.58% (active)
- growth [7]: 11%
- growth [8]: -8.65% (active)
- growth [9]: 93.3%
- growth [10]: 22.2%
- growth [11]: 21.6%
- growth [12]: -71.2% (active)
- growth [13]: -85.4% (active)
- growth [14]: -77.4% (active)
- growth [15]: -73.2% (active)
- growth [16]: 20.2%
- growth [17]: -55.1% (active)

Compound: COc1ccc(-c2cc(-c3nnc(SCC(=O)Nc4ccc(/C(C)=N\O)cc4)o3)c3ccccc3n2)cc1
- growth [1]: 99%
- growth [2]: 105%
- growth [3]: 113%
- growth [4]: 103%
- growth [5]: 111%
- growth [6]: 112%
- growth [7]: 98%
- growth [8]: 99.9%
- growth [9]: 102%
- growth [10]: 102%
- growth [11]: 108%
- growth [12]: 110%
- growth [13]: 105%
- growth [14]: 96.1%
- growth [15]: 107%
- growth [16]: 101%
- growth [17]: 101%

Compound: COc1cc(C2=N/C(=C\c3cc4ccccc4nc3Oc3ccccc3)C(=O)N2C(=N)N)cc(OC)c1OC
- growth [1]: 86.1%
- growth [2]: 33.2%
- growth [3]: 80.7%
- growth [4]: 24.3%
- growth [5]: 44.2%
- growth [6]: 82.1%
- growth [7]: 76.7%
- growth [8]: 33.7%
- growth [9]: 52.6%
- growth [10]: 49%
- growth [11]: 32.7%
- growth [12]: 95.2%
- growth [13]: 87.8%
- growth [14]: 75.5%
- growth [15]: 52.8%
- growth [16]: 75.2%
- growth [17]: 79.6%

Compound: COc1cc(C)ccc1Oc1nc(Nc2ccc(N3CCOCC3)cc2)ncc1N=Cc1cc(C(F)(F)F)cc(C(F)(F)F)c1
- growth [1]: 69.7%
- growth [2]: 63%
- growth [3]: 75.7%
- growth [4]: 71%
- growth [5]: 43.3%
- growth [6]: 33.4%
- growth [7]: 76.5%
- growth [8]: 61.9%
- growth [9]: 69.9%
- growth [10]: 57.7%
- growth [11]: 89.4%
- growth [12]: 65.1%
- growth [13]: 80.5%
- growth [14]: 46.4%
- growth [15]: 47.6%
- growth [16]: 91.6%
- growth [17]: 55.3%

Compound: Cc1ccc(-c2nc(C#N)c(S(=O)(=O)N(C)CCO)o2)cc1
- growth [1]: 27.7%
- growth [2]: 67.4%
- growth [3]: 92%
- growth [4]: 105%
- growth [5]: 102%
- growth [6]: 60.5%
- growth [7]: 42.3%
- growth [8]: 99.3%
- growth [9]: 96.7%
- growth [10]: 67.3%
- growth [11]: 76.7%
- growth [12]: 65%
- growth [13]: 35.1%
- growth [14]: 39.8%
- growth [15]: 53.4%
- growth [16]: 107%
- growth [17]: 89.9%

Compound: CCN1CCN(c2ccc(NC(=O)Nc3nc4ccc(-c5ccccc5OC)cc4s3)cc2)CC1
- growth [1]: -33% (active)
- growth [2]: -52.5% (active)
- growth [3]: -11.5% (active)
- growth [4]: -76.1% (active)
- growth [5]: -12.5% (active)
- growth [6]: -71.3% (active)
- growth [7]: -90.5% (active)
- growth [8]: -23.2% (active)
- growth [9]: -67.3% (active)
- growth [10]: -45.4% (active)
- growth [11]: 31.6%
- growth [12]: -85.5% (active)
- growth [13]: -70% (active)
- growth [14]: -70.8% (active)
- growth [15]: -82.3% (active)
- growth [16]: -88.1% (active)
- growth [17]: -83.5% (active)

Compound: COc1ccc(C(=O)c2cc(OC)c(C)c(OC)c2)cc1OC(=O)CCl
- growth [1]: 28.3%
- growth [2]: 25.4%
- growth [3]: 74.8%
- growth [4]: 60.1%
- growth [5]: 19.4%
- growth [6]: 30.7%
- growth [7]: -8.39% (active)
- growth [8]: 40.5%
- growth [9]: 10.5%
- growth [10]: 43.8%
- growth [11]: 15.6%
- growth [12]: -17.2% (active)
- growth [13]: 24.1%
- growth [14]: 13.4%
- growth [15]: 10.2%
- growth [16]: 24.9%
- growth [17]: 19.1%

Compound: COc1ccc(NC(=O)c2sc3nc(C)c(C(C)=O)cc3c2N)cc1
- growth [1]: 85.6%
- growth [2]: 91.9%
- growth [3]: 91.3%
- growth [4]: 95.7%
- growth [5]: 99.3%
- growth [6]: 115%
- growth [7]: 109%
- growth [8]: 105%
- growth [9]: 98.9%
- growth [10]: 82.7%
- growth [11]: 86.5%
- growth [12]: 93.2%
- growth [13]: 97%
- growth [14]: 95.7%
- growth [15]: 88.6%
- growth [16]: 103%
- growth [17]: 105%

Compound: NC(=N\N=C\c1ccccc1O)/C(N)=N/N=C/c1ccccc1O
- growth [1]: 61.1%
- growth [2]: 81.3%
- growth [3]: 96.7%
- growth [4]: 6.53% (active)
- growth [5]: 92.4%
- growth [6]: 97.8%
- growth [7]: 63.1%
- growth [8]: 68.8%
- growth [9]: 83.3%
- growth [10]: 64%
- growth [11]: 72%
- growth [12]: 72.2%
- growth [13]: 71.5%
- growth [14]: 69.4%
- growth [15]: 81.3%
- growth [16]: 99.1%
- growth [17]: 55.8%

Compound: COc1ccc2nc3nc4ccc[nH]c4cc3c2c1
- growth [1]: 82.9%
- growth [2]: 96.6%
- growth [3]: 115%
- growth [4]: 92.2%
- growth [5]: 89%
- growth [6]: 69.6%
- growth [7]: 91.8%
- growth [8]: 92.5%
- growth [9]: 96.1%
- growth [10]: 38.3%
- growth [11]: 84.1%
- growth [12]: 101%
- growth [13]: 95.7%
- growth [14]: 5.69% (active)
- growth [15]: 104%
- growth [16]: 101%
- growth [17]: 52.1%
